Compound activity: PubChem, National Center for Advancing Translational Sciences (NCATS)
Many of the other results were omitted from the sample, so hits are more common in it than they were.
HT1080NT lethal = qHTS for induction of synthetic lethality in tumor cells producing 2HG: qHTS for the HT-1080-NT fibrosarcoma cell line | AID 686970, 2013 | 360,000 compounds, 1.6% hits | Potency, µM (top dose mostly 46.1 µM), inactives show top-dose activity, negative = less viability, hits mostly cytotoxic | HT-1080-NT fibrosarcoma viability, CellTiter-Glo ATP luminescence, 48 h;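 further: NT is the 2HG producing partner of a matched IDH1 knockdown line; potency means the concentration at half of the fitted maximal effect; 0% = DMSO-treated cells and -100% = media-only wells without cells; nearly all actives have a fitted effect of over 55% in size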
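Read-out is CellTiter-Glo luminescence after 10 minutes at room temperature, following 48 hours' compound treatment of HT-1080-NT cells (750 cells/well, RPMI, 5% FBS, 37 degrees C).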
TDP1 cell noCPT = qHTS for Inhibitors of human tyrosyl-DNA phosphodiesterase 1 (TDP1): qHTS in cells in absence of CPT; DT40 Tdp1-/- hTDP1 cells, no CPT, ATP luminescence, 48 h; Potency, µM (doses to about 46.2 µM), inactives show at the top dose activity change, negative = growth inhibition, usual class: inhibitors; 420,000 compounds, 15% hits; AID 686978, 2013; further: potency means the concentration at half of the fitted maximal effect; nearly all actives have a fitted effect of over 55% in size
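Cells were dispensed at 400 per well, compounds added by pin tool, plates incubated ≥48 hr at 37 °C, then CellTiter-Glo added for 30 min at room temperature before luminescence reading. Line: DT40 Tdp1-/- complemented with hTDP1; camptothecin omitted.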
ALOX12 inh = Primary qHTS assay for inhibitors of human arachidonate 12S-lipoxygenase (ALOX12): Round 2 | Polyunsaturated fatty acid lipoxygenase ALOX12 (Homo sapiens), P18054 | purified 12hLO, xylenol orange hydroperoxide absorbance | Potency, µM (titrated, usually from 108 µM), for inactives: at the highest dose activity change, negative = inhibition, usual class: inhibitors | 580,000 compounds, 1.1% hits; further: potency means the concentration at half of the fitted maximal effect
Target sequence (P18054 whole entry, looked up): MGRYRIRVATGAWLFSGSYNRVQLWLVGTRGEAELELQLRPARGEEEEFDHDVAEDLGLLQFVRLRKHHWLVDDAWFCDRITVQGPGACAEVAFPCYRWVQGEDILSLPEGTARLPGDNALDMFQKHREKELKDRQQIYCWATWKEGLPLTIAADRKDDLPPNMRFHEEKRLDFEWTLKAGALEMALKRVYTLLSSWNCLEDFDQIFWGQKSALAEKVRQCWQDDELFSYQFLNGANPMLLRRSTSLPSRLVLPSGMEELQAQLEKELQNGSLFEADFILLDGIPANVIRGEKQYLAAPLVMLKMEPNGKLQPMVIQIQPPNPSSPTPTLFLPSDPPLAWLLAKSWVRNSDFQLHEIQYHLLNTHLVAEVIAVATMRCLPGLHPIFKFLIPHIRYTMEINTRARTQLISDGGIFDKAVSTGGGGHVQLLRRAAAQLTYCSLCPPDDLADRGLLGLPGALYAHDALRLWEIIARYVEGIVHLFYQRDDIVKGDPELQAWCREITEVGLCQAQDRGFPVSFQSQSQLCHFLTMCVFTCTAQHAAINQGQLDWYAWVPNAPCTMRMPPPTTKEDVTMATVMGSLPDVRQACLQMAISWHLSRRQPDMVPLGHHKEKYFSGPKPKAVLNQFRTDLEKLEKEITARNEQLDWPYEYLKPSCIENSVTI
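Purified human 12hLO at 150 nM in 25 mM Hepes, 0.01% Triton X-100, pH 7.0, preincubated 15 min at room temperature with compound. Reaction started with 40 uM arachidonic acid, 30 min at room temperature. Hydroperoxide measured by Fe-xylenol orange, 573/405 nm absorbance ratio.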
TDP1 cell CPT = qHTS for Inhibitors of human tyrosyl-DNA phosphodiesterase 1 (TDP1): qHTS in cells in presence of CPT; chicken DT40 Tdp1-/-;hTDP1 cells + 20 nM CPT, ATP luminescence, 48 h; Potency, µM (doses to about 46.2 µM), inactives show at the top dose activity change, negative = growth inhibition, most hits filed as inhibitors; 420,000 compounds, 12% hits; AID 686979, 2013; further: potency means the concentration at half of the fitted maximal effect; nearly all actives have a fitted effect of over 55% in size
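Chicken DT40 Tdp1-/- cells stably complemented with human TDP1 were seeded at 400 cells/well in medium containing 20 nM camptothecin, exposed to pin-transferred compounds, and grown at 37 °C for at least 48 hr. Viability was read as ATP luminescence.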
HT1080 IDH1KD tx = qHTS for induction of synthetic lethality in tumor cells producing 2HG: qHTS for the HT-1080-IDH1KD cell line; HT-1080 IDH1 knockdown viability, ATP luminescence, 48 h; Potency, µM (highest dose often 46.1 µM), inactives show at the top dose activity, negative = toxicity, most hits filed as cytotoxic; 360,000 compounds, 2% hits; AID 686971, 2013;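 further: potency means the concentration at half of the fitted maximal effect; 0% = DMSO wells and -100% = cell-free medium wells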
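In this qHTS, HT-1080 cells depleted of IDH1 are exposed for 48 h at 37 °C to compound titrations. Toxicity is scored from CellTiter-Glo luminescence, with DMSO as full viability and medium alone as none.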
IL-1B inflam inh = qHTS for Inhibitors of Inflammasome Signaling: IL-1-beta AlphaLISA Primary Screen. THP-1 LPS/ATP IL-1B secretion, AlphaLISA, 16 h; active compounds read low. activity change, % at 57.5 µM. 360,000 compounds, 4.7% hits. AID 743279, 2014; in the data active means activity change below about -50%; inconclusive means mostly about -30% to -49%
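Secreted IL-1B measured by AlphaLISA bead assay after 16 h compound exposure of THP-1 cells; compounds (final up to 57.5 uM) added 1 h before LPS (250 ng/mL) and ATP (1.25 mM) stimulation; lower signal means less secretion.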
Active calls of the source: *; [ ] = another dose, or the depositor's remark. Unless noted, the call rests on the fitted dose curve; in most records, active means well fitted curve in the direction sought with a large enough effect; inconclusive means small, poorly fitted or top-dose-only effect, or another doubt; inactive means no such curve, though single readings can be large; an effect the other way counts as inactive or inconclusive. Unless noted, on the % scale 0 is the no-effect control and ±100 the full control effect.

What do the screens show for `Cc1cc2nc(-c3ccc(SCC(=O)Nc4ccc5c(c4)OCCO5)nc3)[nH]c2cc1C`?
HT1080NT lethal: inconclusive; TDP1 cell noCPT: 23µM*; ALOX12 inh: -9%; TDP1 cell CPT: 23µM*; HT1080 IDH1KD tx: inconclusive; IL-1B inflam inh: -5

What do the screens show for `Cc1ccsc1CCN1C(=O)N(c2ccccc2)C(=O)C1CC(=O)Nc1ccc(Cl)cc1` (stereo not given)?
TDP1 cell noCPT: inconclusive; ALOX12 inh: inconclusive; TDP1 cell CPT: 26µM*

What do the screens show for `Cc1ccc(NC(=O)c2ccc3c(c2)OCCO3)cc1C`?
HT1080NT lethal: 0%; TDP1 cell noCPT: inconclusive; ALOX12 inh: -1%; TDP1 cell CPT: -10%; HT1080 IDH1KD tx: -9%; IL-1B inflam inh: -50*

How did COC(=O)COc1cccc2c(=O)n(CC(=O)Nc3ccc4c(c3)OCCO4)ccc12 do in these assays?
HT1080NT lethal: -5%; TDP1 cell noCPT: -13%; ALOX12 inh: 12%; TDP1 cell CPT: -15%; HT1080 IDH1KD tx: inconclusive; IL-1B inflam inh: -50*

Results for CSc1ccc(-c2nc(CN(C)Cc3cnccn3)c(C)o2)cc1 ?
ALOX12 inh: 40%

Results for Cc1cc(C(=O)NNC(=O)CCCOc2ccccc2)c(C)o1 ?
HT1080NT lethal: 4%; TDP1 cell noCPT: 1%; ALOX12 inh: 3%; TDP1 cell CPT: 8%; HT1080 IDH1KD tx: 0%; IL-1B inflam inh: 12

Results for COc1ccc(Oc2coc3cc(OC(=O)c4ccc5c(c4)OCO5)ccc3c2=O)cc1 ?
ALOX12 inh: 118%

Results for Cc1cc(CN(C)C(=O)CC(c2ccccc2)c2ccccc2C)n[nH]1 (stereo not given) ?
ALOX12 inh: 16%

What do the screens show for `COc1ccc(-n2nc([N+](=O)[O-])c(=NC3CCN(Cc4ccccc4)CC3)n2O)cc1`?
HT1080NT lethal: -10%; TDP1 cell noCPT: 15µM*; ALOX12 inh: -19%; TDP1 cell CPT: 16µM*; HT1080 IDH1KD tx: -8%; IL-1B inflam inh: -5

How did O=C(Nc1ccc2c(c1)OCCO2)c1cccc2nc3ccccc3nc12 do in these assays?
HT1080NT lethal: -2%; TDP1 cell noCPT: 15µM*; ALOX12 inh: -3%; TDP1 cell CPT: 23µM*; HT1080 IDH1KD tx: -14%; IL-1B inflam inh: inconclusive

What do the screens show for `Cc1ccc2c(c1)c(=O)c1ccccc1n2CCCC(=O)Nc1ccc(Cl)cc1C`?
TDP1 cell noCPT: inconclusive; ALOX12 inh: -7%; TDP1 cell CPT: inconclusive

How did O=C1CC(CC(=O)N2CC3CCCC2C3)(c2cccc(F)c2)C(=O)N1Cc1cccnc1 (stereo not given) do in these assays?
TDP1 cell noCPT: 18µM*; ALOX12 inh: 0%; TDP1 cell CPT: inconclusive

What do the screens show for `Clc1ccc(/C=C/c2nc3ccccc3[nH]2)c(Cl)c1`?
HT1080NT lethal: 15µM*; TDP1 cell noCPT: 18µM*; ALOX12 inh: -29%; TDP1 cell CPT: 13µM*; HT1080 IDH1KD tx: inconclusive; IL-1B inflam inh: inconclusive

How did CCc1nc(-c2c3n(c(=O)n(Cc4ccc(OC)c(F)c4)c2=O)CCCCC3)no1 do in these assays?
ALOX12 inh: 19%

What do the screens show for `O=C(CCc1nc(CSc2n[nH]c(-c3cccc(F)c3)n2)no1)Nc1cccc2ccccc12`?
ALOX12 inh: -15%

How did CC1CCc2noc(NC(=O)c3ccc(F)cc3)c2C1 (stereo not given) do in these assays?
ALOX12 inh: 6%

How did O=S(=O)(NCc1ccnc(OCc2ccccc2)c1)N1CCCCC1 do in these assays?
ALOX12 inh: 6%

How did Cc1nc2ccccc2n1CC(=O)NC1CCCCCC1 do in these assays?
HT1080NT lethal: inconclusive; TDP1 cell noCPT: 13µM*; ALOX12 inh: -4%; TDP1 cell CPT: 12µM*; HT1080 IDH1KD tx: inconclusive; IL-1B inflam inh: 0

What do the screens show for `COc1ccc(C/C(N)=N/OC(=O)c2cccc([N+](=O)[O-])c2)cc1`?
HT1080NT lethal: -1%; TDP1 cell noCPT: inconclusive; ALOX12 inh: 11%; TDP1 cell CPT: inconclusive; HT1080 IDH1KD tx: -9%; IL-1B inflam inh: -12

How did O=C(COC(=O)c1cccc([N+](=O)[O-])c1)c1ccc(OCc2ccccc2)cc1 do in these assays?
HT1080NT lethal: 16%; TDP1 cell noCPT: 13µM*; ALOX12 inh: -6%; TDP1 cell CPT: inconclusive; HT1080 IDH1KD tx: 21%; IL-1B inflam inh: -12

Results for COc1ccc(C2=C(Nc3ccc(F)cc3)c3ccccc3C2=O)cc1 ?
HT1080NT lethal: -13%; TDP1 cell noCPT: inconclusive; ALOX12 inh: 12%; TDP1 cell CPT: inconclusive; HT1080 IDH1KD tx: -20%; IL-1B inflam inh: -20

Results for CCc1ccc(CN(Cc2ccco2)C(=O)c2ccc(OC)cc2)cc1 ?
TDP1 cell noCPT: 23µM*; ALOX12 inh: 0%; TDP1 cell CPT: inconclusive

What do the screens show for `CCCC(=O)Nc1ccc(C(=O)N/N=C/c2ccc([N+](=O)[O-])o2)cc1`?
HT1080NT lethal: 12µM*; TDP1 cell noCPT: 9.2µM*; ALOX12 inh: -14%; TDP1 cell CPT: 15µM*; HT1080 IDH1KD tx: 13µM*; IL-1B inflam inh: 17

How did C/C(=N\Nc1nc(C)cc(-c2ccccc2)n1)c1cccc(N)c1 do in these assays?
HT1080NT lethal: -8%; TDP1 cell noCPT: 21µM*; ALOX12 inh: 16%; TDP1 cell CPT: inconclusive; HT1080 IDH1KD tx: -1%; IL-1B inflam inh: 5

Results for COc1ccc(N(C(=O)COc2cccc(C)c2)S(=O)(=O)c2ccc(C)cc2)cc1 ?
HT1080NT lethal: -11%; TDP1 cell noCPT: -28%; ALOX12 inh: -21%; TDP1 cell CPT: 18µM*; HT1080 IDH1KD tx: -9%; IL-1B inflam inh: 16

Results for COc1cccc2cc(C(=O)/C=C/c3ccc(C#N)cc3)oc12 ?
ALOX12 inh: 54%

Results for COc1cccc(C(=O)NCC2Cn3cccc3C(=O)N2CC(C)C)c1 (stereo not given) ?
ALOX12 inh: 33%

How did COc1cccc(C(=O)N(C)CCCNC(=O)c2nc3ccccc3c(=O)[nH]2)c1 do in these assays?
ALOX12 inh: -5%
